According to ChEMBL document CHEMBL3988442, “University of Dundee, Small-Polar-MMV Screening Library” (2021):
The whole screen tested about 66,000 compounds, of which about 960 (1.5%) showed an effect of 50% or more. This is one part of a sample in which strong results are shown more often than they occur.

Test system: Trypanosoma brucei
Assay: Trypanosoma brucei 72 hour study
Format: functional, organism-based
Design: scale not given: in the data most compounds retested in dose-response had high values

| SMILES | Percent Effect (30.3 µM, […]) | Percent Effect (30 µM, 30.03 µM) |
| --- | --- | --- |
| COCC1CN(c2ccc(C)nn2)Cc2cnn(CC3CCOCC3)c21.O=C(O)C(F)(F)F.O=C(O)C(F)(F)F (stereo not given) | -39.18% |  |
| CCOC(=O)[C@]12CCCN(Cc3ccco3)C[C@H]1CN(S(C)(=O)=O)C2.O=C(O)C(F)(F)F | 4.884% |  |
| Cc1nc(CN2CC[C@H](OCC3CC3)[C@@H]2Cc2cccnc2)cs1.O=C(O)C(F)(F)F.O=C(O)C(F)(F)F | -53.44% |  |
| Cc1nc(CN2CCCC(N(C)CCCc3ccccc3)C2)no1 (stereo not given) | -9.572% |  |
| Cc1ccc(CN2CCC3(CC2)CN(C(=O)c2cnccn2)CCO3)o1.O=C(O)C(F)(F)F | -12.58% |  |
| COc1ccc2c(c1)CN(c1nc(C)cc(C)n1)CC2 | 100.3% |  |
| O=C(CC1CC1)N1CCC2(CC1)CN(c1ncc(F)cn1)CCO2 | -27.29% |  |
| COc1cccc(N2CCN(CC(O)c3cc(C)sc3C)CC2)c1 (stereo not given) | 80.96% |  |
| Cc1cc(N2CCN(C(=O)[C@@H]3C[C@@H]4C=C[C@H]3C4)CC2)nc2ccccc12 | 18.47% |  |
| Cc1c[nH]nc1C1CCCN1Cc1ccncc1 (stereo not given) | -23.61% |  |
| CCN(CC)S(=O)(=O)c1ccc(CCC(=O)NCc2cc(C)on2)cc1 | -181.3% |  |
| CC1CCC(N2Cc3nc(N)ncc3C2=O)CC1 (stereo not given) | 59% |  |
| Cc1ccc(C)c(CN(CC(N)=O)C(C)C)c1 |  | -11.18% |
| Nc1ccc(C(=O)N2CCC(Oc3cccc(C(F)(F)F)c3)CC2)cn1 | 54.87% |  |
| CCC(=O)N1Cc2nccn2CC(CN(C)Cc2cccnc2)C1.O=C(O)C(F)(F)F.O=C(O)C(F)(F)F (stereo not given) |  | 3.591% |
| Cc1nn(CC(=O)N2CCN(Cc3cn(C)nc3C)CC2)cc1Br |  | -22.12% |
| CCCC(=O)N(CCCN1CCOCC1)c1nc2c(Cl)cccc2s1.Cl | 55.71% |  |
| COc1cccc(CNC(=O)CCC2=Nc3ccccc3S(=O)(=O)N2)c1 | 9.218% |  |
| Cc1noc(C(C)N2CCN(CCC(=O)N3CCOCC3)CC2)n1 (stereo not given) |  | -18.56% |
| Cc1nn(C)c(C)c1-c1cc(-c2cnn(C)c2C2CC2)c(C#N)c(N)n1 | 20.75% |  |
| CN1CCN([C@@H]2CCN(CC3=Cc4cc(Cl)ccc4OC3)C[C@H]2O)CC1 | 22.23% |  |
| CNC(=O)c1ccc(C2CCCN(C(=O)c3sc(C)nc3C)C2)nc1 (stereo not given) | -1.908% |  |
| Cl.c1cncc(CNc2cncc(C3CCCN3)n2)c1 (stereo not given) | -3.878% |  |
| COCCN1CCC(CNC(=O)CCc2cc(F)ccc2F)C1 (stereo not given) |  | -4.617% |
| Cc1nccn1CCCn1cncc1-c1ccc2c(c1)CC(C)N2C.Cl (stereo not given) | -10.42% |  |
